From PubChem BioAssay AID1220 (Sanford-Burnham Center for Chemical Genomics, 2008)
In all, about 190,000 compounds went through this assay and about 1,300 (0.68%) were called active. The sample as a whole holds a higher share of actives than the screen did. Unmarked numbers belong to inactive results. No stated cut-off is given here; in the data, active means inhibition above about 50%; inactive means the rest.

Target: Mannose-6-phosphate isomerase (Homo sapiens) (UniProt P34949)
Experiment: MPI inhibition at elevated mannose 6-phosphate – biochemical, fluorescence intensity, high mannose 6-phosphate, primary screen (AID 1220)
Details: recombinant PMI enzyme, coupled fluorescence intensity; at 20 µM; active compounds read high

Chain of Mannose-6-phosphate isomerase (Homo sapiens) (P34949 whole entry, looked up): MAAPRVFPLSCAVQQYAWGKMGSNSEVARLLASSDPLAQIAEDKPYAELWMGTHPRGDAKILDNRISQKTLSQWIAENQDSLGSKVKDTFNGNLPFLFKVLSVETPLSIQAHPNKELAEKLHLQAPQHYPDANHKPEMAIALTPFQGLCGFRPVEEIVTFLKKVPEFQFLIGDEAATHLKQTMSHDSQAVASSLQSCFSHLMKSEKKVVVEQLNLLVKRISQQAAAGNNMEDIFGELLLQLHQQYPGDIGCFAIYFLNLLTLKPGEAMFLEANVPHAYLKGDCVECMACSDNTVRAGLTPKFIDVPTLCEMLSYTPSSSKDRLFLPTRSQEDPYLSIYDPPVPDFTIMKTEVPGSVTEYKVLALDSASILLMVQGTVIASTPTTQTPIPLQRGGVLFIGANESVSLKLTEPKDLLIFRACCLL

Structure (SMILES)	inhibition
Cc1ccc(O)c(N=Cc2sc3ccccc3c2Cl)c1	19.3%
CCN1C(=O)/C(=C/C=C2/Sc3ccccc3N2CCO)SC1=S	8.4%
O=[N+]([O-])c1ncccc1Oc1nc(-c2cccnc2)nc2ccccc12	65.8% (active)
O=C(/C=C/c1ccc(-c2ccccc2[N+](=O)[O-])o1)c1ccc(Br)cc1	-32.8%
CC(C)NC(=O)c1ccccc1NC(=O)Cc1ccc(Cl)cc1	-7.2%
CCCC(=O)c1ccc(N2CCN(C(=O)c3ccc(Br)cc3)CC2)c(F)c1	-2.3%
O=C(CNc1cccc2ccccc12)N/N=C/c1ccc([N+](=O)[O-])o1	60.4% (active)
CCCCn1c(NC(C)=O)c(C#N)c2nc3ccccc3nc21	57% (active)
CN(C)c1ccc(N/C=C/C(=O)C(C)(C)C)cc1	12.9%
CCCCNC(=O)c1ccc(CNS(=O)(=O)c2ccc(Br)cc2)cc1	4.4%
COc1ccc2ccccc2c1C1CC(=O)N2CN(C)CSC2=C1C#N (stereo not drawn)	68.7% (active)
O=c1c2ccccc2sn1-c1cc(S(=O)(=O)N2CCOCC2)ccc1N1CCOCC1	96.3% (active)
CCOc1cc2[nH]c(=S)n(C3CC3)c(=O)c2cc1OCC	2.9%
O=C(CNc1ccc(Br)cc1)NNC1=NCCC1	-3.4%
N#Cc1nc(-c2cccs2)oc1NCC1CCCO1 (stereo not drawn)	0.2%
O=C(Oc1c(CN2CCOCC2)cc(Cl)c2cccnc12)c1ccccc1F	51.4% (active)
O=C(/C=C/c1ccccc1Cl)NCc1ccccc1	7.8%
COc1ccc2c(c1)[nH]c1c(=O)n(Cc3ccco3)cnc12	20.7%
COc1ccccc1C(=O)N/N=C/c1cnc2ccccc2n1	-4.4%
COCCOC(=O)/C(=C/c1ccc(OC(=O)c2ccccc2)cc1)C(C)=O	0.4%
CCOC(=O)N1CCN(Cc2ccccc2Cl)CC1	4.6%
O=C(O)C1=C[C@@H](c2ccccc2)C[C@@H](OCc2ccc(CO)cc2)O1	-9.3%
O=C(Oc1cccc2c(OC(=O)N3CCCC3)cccc12)N1CCCC1	57.3% (active)
O=C(NCCN1CCOCC1)c1ccc2ccccc2c1	-3.6%
N#CC1=C(N)Oc2c(sc3ccccc23)C1c1ccco1 (stereo not drawn)	53.1% (active)
Cc1ccccc1CSc1nc2c(c(=O)[nH]1)CCC2	6.8%

Structure (SMILES)	inhibition
Cc1ccc(O)c(-c2cc(C(F)(F)F)[nH]n2)c1	3.7%
O=C(NCc1ccccc1)C1=C[C@@H](c2ccc(C(F)(F)F)cc2)C[C@@H](OCc2ccc(CO)cc2)O1	50.2% (active)
CC(=O)N(C(C)=O)n1c(/C=C/c2cccc([N+](=O)[O-])c2)nc2ccccc2c1=O	15.3%
CCOc1cc(NC(=S)NCCCN2CCOCC2)c(OCC)cc1NC(=O)c1cccc(F)c1	49.5%
COC(=O)c1cc(=O)n(Cc2cccs2)c(=Nc2ccc(F)cc2)s1	-2%
O=C(COS(=O)c1ccccc1)Nc1cc(Cl)ccc1N1CCOCC1 (stereo not drawn)	8.4%
Cc1cc(NC(=O)CSc2nnc(C3CC3)n2-c2ccccc2)no1	-7.9%
CC1CCN(S(=O)(=O)Cc2ccccc2Cl)CC1	56.9% (active)
O=C(NCC1OCCCN1S(=O)(=O)c1cc(F)ccc1F)C(=O)NC1CCCCC1 (stereo not drawn)	-0.8%
O=C(OC1CCN(c2ncc(C(F)(F)F)cc2Cl)CC1)c1ccccc1	11.4%
CC1(C)CC2CC(C)(CN2C(=O)COc2cccc3ccccc23)C1 (stereo not drawn)	2.7%
CC(=O)Nc1ccc2ccccc2c1	6.5%
C#CCOCCOCCOCCNc1nc(N2CCN(C(=O)Cn3cc(CCCN=C(N)N)nn3)CC2)nc(N2CCN(C(=O)[C@H]([C@@H](C)CC)n3cc(CCCN=C(N)N)nn3)CC2)n1	-53.5%
COc1cccc(C2CC(c3c(Cl)cccc3Cl)n3nc(N)nc3N2)c1 (stereo not drawn)	11.8%
COc1cc(CN2CCN(Cc3ccc(C)cc3)C(CCO)C2)ccc1O (stereo not drawn)	14.3%
Cc1ccc(S(=O)(=O)O/N=C2\CCCc3ccccc32)cc1	-0.1%
CCCNS(=O)(=O)c1ccc(CCC(=O)Nc2ccc3c(c2)OCO3)cc1	10.1%
COc1cc(/C=N/Nc2nc(N3CCCC3)nc(N3CCCC3)n2)ccc1O	5.1%
O=C(Nc1cccn(Cc2c(Cl)cccc2Cl)c1=O)C1CC1	3.9%
CCc1ccc(C2C(C#N)=C(N)OC3=C2C(=O)CCC3)s1 (stereo not drawn)	6.1%
CCn1c(/C=N/c2nc3ccccc3n2C)nc2ccccc21	33.8%
Cc1cccc(NCN2C(=O)C3C4C=CC(C4)C3C2=O)c1 (stereo not drawn)	3.7%
C=CCc1cccc(C=Nc2ccc(Br)cc2)c1O	-8.2%
O=[N+]([O-])c1ccccc1/C=N/n1c(-c2cccnc2)n[nH]c1=S	3.5%
O=C(/C=C/c1ccc(-c2ccccc2[N+](=O)[O-])o1)c1ccco1	51.7% (active)
CC(C)CC1C(C#N)=C(N)OC2=C1C(=O)CC(c1ccccc1)C2 (stereo not drawn)	57% (active)

Structure (SMILES)	inhibition
CC(C)NS(=O)(=O)c1ccc(NC(=S)NC(=O)c2cccc([N+](=O)[O-])c2)cc1	-2.9%
Cc1c(Cc2ccccc2)c(=O)oc2cc(O)cc(O)c12	58.5% (active)
Clc1ccccc1OCc1nnc(-c2ccccc2Br)o1	5.6%
COc1ccc(/C=N/NC(=O)c2nn(-c3ccc(C)c(C)c3)c(=O)c3ccccc23)cc1	22.6%
Cc1cccc(C)c1NC(=S)/C(=C(\[O-])c1cccs1)[n+]1ccccc1	5.5%
Cc1ccc(-n2c(=S)[nH]c3sc4c(c3c2=O)CCc2ccccc2-4)cc1	24.1%
CN(C(=O)c1c(Br)cnn1C)C12CC3CC(CC(C3)C1)C2	-2.3%
Cc1ccccc1NC(=O)CC(O)(C(F)(F)F)C(F)(F)F	-6%
COCCOCCn1c(CCCO)nc2ccccc21	-2.6%
O=C(Nc1ccc2c(c1)CCC2)Nc1ccc2c(c1)OCO2	11%
CN1C(=S)N(c2ccccc2)C(=O)/C1=C/c1ccco1	-16.2%
O=C(NC12CC3CC(CC(C3)C1)C2)c1cc2nc(-c3ccco3)cc(C(F)(F)F)n2n1	7.3%
CC(C)CCNC(=O)C(NS(=O)(=O)c1ccc2c(c1)c(=O)n(C)c(=O)n2C)c1ccccc1 (stereo not drawn)	-11.2%
O=C1N/C(=C/c2ccc(N3CCOCC3)o2)C(=O)N1c1ccccc1	9%
Cc1ccc(N2CCN(C(=O)c3cc(C(=O)c4ccccc4C)c[nH]3)CC2)c(C)c1	16.7%
COC(=O)/C(=C1/Oc2ccc(C)cc2S1)C(F)(F)F	1.2%
CCOC(=O)c1c(C)oc2ccc(O)cc12	2.8%
O=C(NCc1ccco1)C1Cc2ccccc2CN1C(=O)c1ccco1 (stereo not drawn)	-0.2%
c1cc2c3c(cccc3c1)C(N1CCCCC1)=N2	58.7% (active)
Oc1c(Cl)cc(Cl)cc1/C=N/c1nccs1	-2.8%
COc1ccc2c(c1O)-c1ccccc1CCN(C)C2	7.3%
Cc1cc(N2CCN(c3ccccc3)CC2)nc(-c2ccccc2O)n1	2.1%
Cc1ccc(S(=O)(=O)N(C(=O)c2ccncc2)c2ccc3oc4c(c3c2)CCCC4)cc1[N+](=O)[O-]	1.1%
Cc1ccc(/C=N/NC(=O)CNC(=O)COc2ccccc2)cc1	8.2%
CC(=O)N1c2ccccc2C(C)(C)C2CCC(C)CC21 (stereo not drawn)	-3.5%
Cc1cc(C)c(S(=O)(=O)/N=C2/C=C(SCC(=O)O)C(=O)c3ccccc32)cc1C	-32.3%

Structure (SMILES)	inhibition
NC(=O)CSc1cn(Cc2ccc(F)cc2)c2ccccc12	12.6%
CCN(CC)S(=O)(=O)c1cccc(NC(=O)c2cc(=O)[nH]c3ccccc23)c1	4.5%
O=C(CCn1c(=O)sc2ccccc21)NCc1cccs1	-0.4%
O=c1c(Cl)c(N/N=C/c2ccc(Br)cc2)cnn1-c1ccccc1	4.9%
Cc1cccc(N2CCN(C(=S)Nc3ccc4nc(N5CCN(C)CC5)cc(C)c4c3)CC2)c1C	16.2%
CC1=C(C#N)C(=O)NC(=O)/C1=C\c1ccc(-c2cc(C)c(C)cc2[N+](=O)[O-])o1	52.8% (active)
N#CC1=C(N)Oc2c(O)cc3ccccc3c2C1c1ccsc1 (stereo not drawn)	30.3%
CC(=O)Nc1ccc(C(=O)n2nc(C)cc2C)cc1	-3.3%
Cc1ccc(Cl)cc1-c1ccc(C=Nc2ccc(N3CCOCC3)cc2)o1	52.4% (active)
CC(C)=CCCC1=CCC(/C=N/NC(N)=O)C(C)C1 (stereo not drawn)	-36.5%
CC1CCCC(C)N1/N=C/c1ccc(Cl)cc1 (stereo not drawn)	-10.4%
CC1=C(C)CC(C(=O)N2CCN(Cc3ccccc3)CC2)C(C(=O)O)C1 (stereo not drawn)	9.2%
Cc1ccc(C)n1-c1ccncc1	3.1%
Cc1nc2ccccc2nc(C)c1=NO	54.2% (active)
COC(=O)C1Sc2[nH]c(=O)sc2C2c3ccccc3OC(=O)C12 (stereo not drawn)	29.7%
N#Cc1c(Nc2cccc(F)c2)sc2c(O)cc(=O)[nH]c12	55.8% (active)
Nc1ccc2oc(-c3cccc4ccccc34)nc2c1	45.3%
CCOC(=O)Cc1csc(SCC(=O)NC2CCCCC2)n1	-6%
Cc1ccc2c(c1C)OC(=O)CC2(C)C	-5.5%
Cc1nc2cc3nc(C(F)(F)F)[nH]c3cc2[nH]1	52.2% (active)
O=C(Nc1ccc(Cl)cn1)c1ccc(-c2cc(Cl)ccc2Cl)o1	-2.7%
CCCCOc1ccc(Cc2c(COCC)[nH]c(=S)[nH]c2=O)cc1	-4.9%
COc1ccc(Br)cc1C1CC(=O)N2CN(Cc3ccccc3)CSC2=C1C#N (stereo not drawn)	55.7% (active)
Cc1c(CNC(=O)c2cnn3c2NC(c2ccc(Br)cc2)CC3C(F)(F)F)cnn1C (stereo not drawn)	11.4%
CCN(CC)c1ccc2c(C)c(Cl)c(=O)oc2c1	-1.9%
